DAX1 inh-1 – DAX1 (NR0B1) inhibitors on StAR promoter, primary screen, cell-based, luminescence, SF-1 (NR5A1), full-length DAX-1; HEK293T StAR-luciferase reporter, SF-1/DAX-1 repression relief; inhibition, % at 6.8 µM; actives 1.1% (n = 370,000);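 active means inhibition above the mean over all tested compounds plus 3 SD, cut at about 3.6% in these data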;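 further: 0% = DAX-1 cells with DMSO and 100% = cells lacking DAX-1 with DMSO; higher inhibition means more luminescence from relief of DAX-1 repression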
hcDAF12 agonist – H. contortus DAF-12 nuclear receptor activators, primary screen, cell-based, luminescence, HEK293, lit1-tk-luc reporter; HEK293 hcDAF-12 lit1-tk-luc reporter; 0% DMSO, 100% Δ7-dafachronic acid; activation, % at 6.8 µM; actives 1.4% (n = 370,000); AID 652067, 2013;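 active means activation above the mean of all tested compounds plus 3 SD, cut at about 5.5% in these data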;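 further: 100% = response to 3 µM Δ7-dafachronic acid high control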
ssDAF12 agonist – S. stercoralis DAF-12 nuclear receptor activators, primary screen, cell-based, luminescence, HEK293, GRIP1 co-expression, lit1-tk-luc; activation, % at 6.8 µM; Nuclear hormone receptor DAF-12 (Strongyloides stercoralis); actives 1% (n = 370,000); HEK293 ssDAF-12/GRIP1 lit1-tk-luc reporter; % of 3 µM dafachronic acid response;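 active means activation above the mean over all tested compounds plus 3 SD, cut at about 0.9% in these data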;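 further: 0% = DMSO-only wells and 100% = 3 µM delta7-dafachronic acid wells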
hgDAF-12 ag – H. glycines DAF-12 receptor agonists, primary screen, cell-based, luminescence, HEK293, GAL4 fusion, UAS-luciferase; Nuclear hormone receptor DAF-12 (Heterodera glycines), GAL4 fusion; HEK293 GAL4-hgDAF12 UAS-luciferase reporter, agonist luminescence; normalized to butyrate control; activation, % at 6.8 µM; actives 1.8% (n = 370,000);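 active means activation above a cutoff set at the mean of all screened compounds plus 3 SD, cut at about 10% in these data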;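 further: 0% = DMSO wells and 100% = sodium butyrate wells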
GAA850 FXN act – FXN promoter activators, primary screen, cell-based, luciferase luminescence, HEK293 lucGAA850; HEK293 lucGAA850 FXN promoter luciferase reporter, 24 h; percent of 10 µM SAHA response; activation, % at 6 µM; actives 0.56% (n = 360,000); AID 540364, 2011;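 active means activation above the average of all compounds screened plus 3 SD, cutoff fixed separately per campaign, cut at about 7.5% in these data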;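 further: 0% = DMSO wells and 100% = 10 µM SAHA wells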
DAX1 inh-2 – DAX1 (NR0B1) inhibitors, primary screen, cell-based, HEK293, Gal4-DAX1, luciferase luminescence; Nuclear receptor subfamily 0 group B member 1 (Homo sapiens), P51843; HEK293 Gal4-DAX1 luciferase reporter; inhibition, % at 6.75 µM; actives 0.99% (n = 340,000); AID 504766, 2011;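 active means inhibition above the mean over all tested compounds plus 3 SD, cut at about 4.2% in these data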;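 further: 0% = DAX1-transfected cells with DMSO and 100% = empty-vector control cells with DMSO; inhibition shows as a rise in luminescence from relieved DAX1 repression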
Target sequence (P51843 207-470 limits assumed): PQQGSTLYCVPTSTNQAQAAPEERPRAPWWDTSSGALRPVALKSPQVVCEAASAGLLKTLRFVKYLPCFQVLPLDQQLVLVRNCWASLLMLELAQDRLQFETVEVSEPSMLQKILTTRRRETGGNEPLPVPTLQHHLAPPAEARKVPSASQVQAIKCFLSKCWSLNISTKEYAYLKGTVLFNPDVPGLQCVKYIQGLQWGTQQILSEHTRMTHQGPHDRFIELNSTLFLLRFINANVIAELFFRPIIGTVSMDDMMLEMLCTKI
Active calls of the source: *; . = not tested or not shown. Compounds with a hit are over-represented: about 4.5% of the library has one in this group of screens.

SMILES	DAX1 inh-1	hcDAF12 agonist	ssDAF12 agonist	hgDAF-12 ag	GAA850 FXN act	DAX1 inh-2
C[C@@H]1COc2cc(N3CCSCC3)ccc2S(=O)(=O)N1C	-1	1	1	3	.	.
COc1ccc(/C=C/C(=O)Oc2ccc(/C=N/NC(=O)c3ccccc3)cc2)cc1OC	0	0	0	6	3	4.2*
O=C(CC(C(=O)O)c1ccc(Cl)cc1Cl)c1ccc(Cl)cc1 (stereo unspecified)	0	5.9*	-1	0	-1	1
Cn1c(=S)[nH]c2ccccc21	1	5.9*	-1	0	0	4.7*
O=S1(=O)c2ccc(Br)cc2OC[C@@H](Cc2ccccc2)N1Cc1cn(CCC2OCCO2)nn1	-1	-3	-1	-3	.	.
Cc1ccc(-c2cc(C#N)c3n(c2=O)CCC3)cc1	0	-1	-1	-1	.	.
CCCCCN1CCCCC(NC(=O)c2ccccc2OC)C1=O (stereo unspecified)	-1	-2	-1	1	.	.
Cc1oc2c(C)c3oc(=O)c(CCC(=O)NCCCN4CCOCC4)c(C)c3cc2c1C	0	-2	0	-2	-1	6.7*
COc1ccc2oc(=N)c(C(=O)Nc3ccccc3)cc2c1	2	2	-1	6	3	2
N=c1oc2ccc(Cl)cc2cc1C(=O)Nc1ccc(F)cc1	1	4	0	5	2	5.5*
Cc1ccccc1CNC(=O)C(=O)NCC1OCCCN1S(=O)(=O)c1cccs1 (stereo unspecified)	0	2	-1	0	0	0
CCCN(CCC)CCNC(=O)c1cc2c(=O)n(C)c3ccccc3c2n1C	3	2	-1	3	2	5.7*
O=C([C@@H]1C[C@H]1c1ccccc1)N1CCC(Oc2cccnc2)CC1	0	0	-1	0	.	.
Cc1nc2sc(C(N)=O)c(N)c2c(C)c1CC(=O)c1ccccc1	1	0	-1	12*	-5	0
c1ccc(Nc2nnc(SCc3cccc4ccccc34)s2)cc1	0	-2	-1	2	4	2
O=C(Nc1nccs1)C1=COCCO1	-1	0	-1	2	1	2
O=C(NN=C(c1ccccc1)c1ccccn1)c1ccccc1	-5	-2	-2	-10	2	-3
CC(=O)Nc1ccc(C=NNc2ccc([N+](=O)[O-])cc2S(=O)(=O)Nc2ccccc2C(=O)O)cc1	3.9*	-1	-1	-2	1	1
O=C(OCC#CCSc1nnc(-c2cc3ccccc3cc2O)o1)c1ccc(F)cc1	.	1	-1	5	.	.
N/C(Cc1nc2ccccc2s1)=N\O	0	1	0	-1	1	2
Cc1ccc(N=Nc2c(N)n(-c3ccccc3)[nH]c2=O)cc1	1	5.6*	0	9	5	3
Cc1nnc2sc(-c3ccc(N(C)C)cc3)nn2c1=O	1	4	0	12*	3	2
CCC(C)Nc1nc(C)nc2c1nnn2Cc1ccccc1 (stereo unspecified)	1	-2	-1	-2	.	.
C=CCN1[C@H](CC(C)C)COc2cccc(N3CCSCC3)c2S1(=O)=O	-1	-2	-2	4	.	.
Nn1c(SCc2cccc(Br)c2)nnc1-c1cccnc1	0	-1	-2	2	0	0
SMILES	DAX1 inh-1	hcDAF12 agonist	ssDAF12 agonist	hgDAF-12 ag	GAA850 FXN act	DAX1 inh-2
Cc1nnc(SC(C)C(=O)Nc2ccc3ccccc3c2)[nH]c1=O (stereo unspecified)	0	6	1.3*	4	0	2
COCCN(C(=O)c1cc(Cl)ccn1)c1c(N)n(Cc2ccccc2)c(=O)[nH]c1=O	1	0	-1	2	-3	0
C/C=C/c1ccc(OCC(=O)Nc2ccc(C(N)=O)cc2)c(OC)c1	0	1	1.1*	1	1	1
CN(C)/N=C/C=C1\CCC/C(=C/c2cccs2)C1=O	1	1	0	12*	6	4.4*
O=C1NC(=Nc2ccccc2)c2c1cccc2[N+](=O)[O-]	0	0	1.3*	2	1	-2
O=C(NC1CCCCN(Cc2cccc(Cl)c2)C1=O)c1cccc([N+](=O)[O-])c1 (stereo unspecified)	1	-2	-1	-1	.	.
O=C(c1cc([N+](=O)[O-])cc([N+](=O)[O-])c1)N1CCCc2ccccc21	0	-1	-1	-3	1	0
C=CS(=O)(=O)N(Cc1ccc(F)cc1)C(=C)C(=O)OC	-6	-3	-2	-9	.	.
CCCc1cc(=O)oc2c3c(cc(OCC(=O)N4CCC[C@H]4C(=O)O)c12)OC(C)(C)CC3	0	1	-1	1	-1	4.5*
COCCN(C(=S)Nc1cccc(C)c1C)C(C)c1ccco1 (stereo unspecified)	1	-1	-1	1	0	8.3*
COC(=O)[C@]12C[C@H](CC(=O)NCc3ccc(OC)c(OC)c3)C(=O)N(Cc3ccc4c(c3)OCO4)C1=C[C@H](C(C)C)O[C@@H]2C1CC1	0	1	-1	0	.	.
COc1ccccc1C1C(C(N)=O)=C(C)Nc2ncnn21 (stereo unspecified)	0	0	-1	1	1	6.7*
COC(=O)[C@]12C[C@H](CC(=O)NCCCCc3ccccc3)C(=O)N(CCC3=CCCCC3)C1=C[C@H](C1CCCC1)O[C@@H]2C	-1	-1	-2	2	.	.
CC(C)c1ccc(NC(=O)C(c2ccccc2)N2CCOCC2)cc1 (stereo unspecified)	0	1	-1	4	0	1
CCCc1nc2nc(C)c(NS(=O)(=O)c3ccc(CC(C)C)cc3)c(=O)n2[nH]1	0	0	-1	2	1	4.3*
O=C(Cc1ccccc1)Nc1ccc(NC(=O)C2CCCCC2)nc1	-1	-3	-2	1	2	-1
[N-]=[N+]=CC(=O)CNC(=O)[C@@H](Cc1ccccc1)N1C(=O)c2ccccc2C1=O	-1	0	-1	0	1	1
CCOC(=O)c1c(C)[nH]c(C(=O)NCc2ccccn2)c1C	4.1*	0	0	5	2	1
NC(=O)C1CCN(C(=O)C2CCC(=O)N(CC3CCCCC3)C2)CC1 (stereo unspecified)	0	-2	-1	0	0	-1
Cc1ccc(S(=O)(=O)NC(=NCC(=O)O)c2ccccc2)cc1	0	-1	1.1*	-4	1	1
CC1=NN(C(=O)c2ccccc2F)C(O)(c2ccc(Cl)cc2)C1 (stereo unspecified)	1	2	-1	6	1	6.2*

Assay outcomes from PubChem BioAssay.
